Test results: PubChem BioAssay AID588475 (Sanford-Burnham Center for Chemical Genomics, 2011)
About 2,100 (0.6%) of roughly 350,000 compounds were called active.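 Rule for the calls: active = inhibition of the ligand-induced calcium signal above about 50% at the single tested concentration (limit read from the data); inactive = the rest.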 Many of the other results were omitted from the sample, so actives are more common in it than they were.

Experiment: antagonists of CRF-BP/CRF-R2 complex, primary screen, cell-based, HEK293, calcium dye fluorescence, uHTS (AID 588475)
Conditions: CRF-induced calcium fluorescence, at 11.8 µM, active compounds read high

inhibition, inactive:
COc1ccc(/C=C2/CCCc3ccccc3C2=O)cc1 4.03%, O=C(Nc1cccc(C(=O)O)c1)/C(=C\c1ccccc1)NC(=O)c1ccc(Br)o1 12.3%, COc1ccc(CCN=C2SCC(=O)N2Cc2ccccc2)cc1OC 7.2%, CC(=O)c1cccc(-n2nnnc2SCC(=O)NNC(=O)C2CCCCC2)c1 12.7%, COc1ccccc1NC(=O)CC(NCCN(C)C)C(=O)O (stereo unspecified) 3.95%, CCOc1cc(/C=N/NC(=O)OC)ccc1OCCSc1ccc(Cl)cc1 -13.1%, CCCN1C2=C(C(=O)CCC2)C(c2ccc(O)c(Br)c2)C2=C1CCCC2=O -18.3%, N#Cc1ccc(-c2ccc(Cl)cc2)nc1Oc1ccc(F)cc1 -14%, CCOc1cccc(=O)c2c(C)n(CC3CCCO3)c(C)c12 (stereo unspecified) -12.3%, O=C(O)C1=C(C(=O)O)C2CCC1C2 17.1%, Cc1nn(C)c(Oc2ccccc2)c1CCNS(=O)(=O)c1ccc(F)cc1 -3.36%, CCCC(=O)Nc1cc(OCC)c(NC(=O)NC2CCCCC2)cc1OCC 15.3%, O=C(NCCC1=CCCCC1)c1ccc(-n2cncn2)cc1 -5.9%, COc1ccc(C(=O)NCCNc2ccc([N+](=O)[O-])cn2)cc1 3.69%, Cc1cc(C)nc(NC2=NCC(=O)N2c2ccc(Cl)cc2)n1 10.7%, CN1CCN(CC(=O)C23CC4CC(CC(C4)C2)C3)CC1 7.99%, Cn1cc(S(=O)(=O)N2CCN(c3ccc(F)cc3)CC2)c(=O)n(C)c1=O -4.51%, O=S(=O)(Nc1cc(Cl)ccc1N1CCOCC1)c1ccccc1Cl 3.16%, Cc1ccc(C(=O)N/C(=C\c2cn(C)c3ccccc23)C(=O)N2CCN(C)CC2)cc1 1.64%, Cc1cc(-c2nnc(SCC(=O)Nc3ccc(S(N)(=O)=O)cc3)n2N)n[nH]1 9.63%, O=C(Nc1ccc(S(=O)(=O)Nc2ccccn2)cc1)c1ccccc1 -0.79%, O=C1/C(=C/c2cccs2)CCc2ccccc21 -1.09%, O=C(NCC(F)(F)F)c1ccc(S(=O)(=O)NCCc2ccc3c(c2)OCCO3)cc1 2.25%, O=C(NNC(=S)NC1CC2CCC1C2)c1ccc(Cl)cc1 (stereo unspecified) -9.96%, COc1ccc(CCn2c(NN=C3CCCC3)nc3c2c(=O)[nH]c(=O)n3C)cc1 -0.67%, CC1=CC(=C(C#N)c2nc3ccccc3s2)C=C(C)N1c1ccc(F)cc1F -130%, COC(=O)Nc1ncc(CN2C(=O)c3ccccc3C2=O)s1 -1.89%, COC(C[C@@H](O)C[C@H](O)[C@H](C)OCc1ccccc1)OC 10.3%, CCOc1ccc(NC(=O)Nc2cc(C)on2)cc1 -27.8%, Cc1cc(OC(=O)c2ccc(Cl)cc2)cc(=O)n1C 11.4%, CC(C)[C@H](NC(=O)N1CCn2c1nc1ccccc12)C(=O)NCCc1ccccc1 2.7%, COC(=O)c1ccc(/C=C2/C(=O)Oc3ccccc32)cc1 1.02%, CC(C)=N/N=C1/NC(=O)C(Cc2ccccc2)S1 (stereo unspecified) 2.42%, CCCCn1c(N)c(N(CCC(C)C)C(=O)COC(=O)c2ccc(CC)cc2)c(=O)[nH]c1=O -14.7%, COc1ccc(SC[C@H](Cc2ccccc2)N2CCN(CCc3ccccc3)CCC2=O)cc1 -0.63%, Cc1nc(C)c(C(=O)N(c2ccc(C)c(C)c2)C(C(=O)NCc2ccco2)c2ccccc2)s1 (stereo unspecified) -3.65%, COc1cc(C)nc(N2CCCC(C(=O)NCC(C)C)C2)n1 (stereo unspecified) -9.18%, O=C1CC2(CCCC2)C(=O)N1CN1CCN(S(=O)(=O)c2ccc(F)cc2F)CC1 6.17%, CS(=O)(=O)C1=NN2C(=N)/C(=C\c3ccc(OCCOc4ccccc4)cc3)C(=O)N=C2S1 26.8%, COCc1[nH]nc2c1C(C1C=CCCC1)C(C#N)=C(N)O2 (stereo unspecified) -8.71%, COc1ccc(S(=O)(=O)N2CCc3ccccc32)cc1C(=O)Nc1cc(S(C)(=O)=O)ccc1Cl 2.64%, O=C(O)CSCC(=O)Nc1ccc(C(F)(F)F)cc1 -14.8%, Cc1ccc(S(=O)(=O)c2c[nH]c3ccc(C)cc3c2=O)cc1 -6.79%, O=C1c2cccc3cccc(c23)C(=O)N1c1cccc(O)c1 4.66%, Cc1nc2sc(C(c3ccco3)N3CCC4(CC3)OCCO4)c(O)n2n1 (stereo unspecified) 11.4%, Cc1ccc(S(=O)(=O)NNC(=S)NC(C)(C)C)cc1 0.02%, Cc1cccc(-c2nc(CS(=O)CC(=O)NC(C)CCc3ccccc3)c(C)o2)c1 (stereo unspecified) -5.77%, CCCN(CC(=O)Nc1ccccc1C)C(=O)c1ccc2[nH]c3c(c2c1)CC(C)CC3 (stereo unspecified) -10.4%, O=C(Nc1cc(-c2ccccc2)nn1-c1ccccc1F)c1ccc([N+](=O)[O-])cc1 -5.97%, Cc1cccc(N2CCN(C(=O)c3cnn4c(C(F)F)cc(-c5ccccc5)nc34)CC2)c1C -11.8%, COC(=O)[C@]1(Cc2ccccc2)N[C@H](CN(C)S(=O)(=O)c2ccc(OC(F)(F)F)cc2)[C@@H]2C(=O)N(Cc3ccccc3)C(=O)[C@@H]21 -0.07%, Cc1cccc(N2CCN(C(C)C(=O)N3CCc4ccccc43)CC2)c1C (stereo unspecified) -7.95%, Cc1onc(-c2c(F)cccc2Cl)c1C(=O)N(C)CC(=O)Nc1cccc(F)c1 5.08%, Cc1cc(NC(=O)CN2C(=O)NC(CCc3ccccc3)C2=O)no1 (stereo unspecified) 5.91%, CC(C)NC(=O)CSc1ccccc1C(=O)NCc1ccc2c(c1)OCO2 17%, O=C(NC1CC1)C1CCCN(C(=O)NC2CCCCC2)C1 (stereo unspecified) 1.71%, CCCOc1ccc(CNC(=O)C2CCN(c3nn4c(=O)cc(C)nc4s3)CC2)cc1 4.13%, CCC(C)N(C(=O)CSc1ncnc2c1cnn2-c1ccccc1)C1CCS(=O)(=O)C1 (stereo unspecified) -8.13%, COc1ccc(CCN2C(=O)C(C)=C(C)C2=O)cc1OC -6.13%, Cc1c(OC(C)C(=O)NCC2CCC(C(=O)O)CC2)ccc2c1oc(=O)c1ccccc12 (stereo unspecified) 4.13%, Cn1c(-c2ccc(C(=O)c3ccccc3)s2)nc2ccccc21 6.07%, O=[N+]([O-])c1ccc(C(S(=O)(=O)Cc2ccccc2)S(=O)(=O)Cc2ccccc2)cc1 5.72%, COc1ccc(C2C(C#N)=C(N)Oc3n[nH]c(C)c32)cc1CN1CCN(c2ccc(F)cc2)CC1 (stereo unspecified) 3.36%, COc1cccc(NC(=O)Nc2ccc(F)cc2)c1 -2.92%, COc1cc(C2C(C(=O)Nc3ccc(F)cc3)=C(C)Nc3nc(CCCO)nn32)cc(OC)c1OC (stereo unspecified) 5.65%, CCc1c(C)nc(N)n2c(SCC(=O)NC3CCCCC3)nnc12 -4.43%, O=C1/C(=C/c2ccc(F)cc2)SC(=S)N1CCCC(=O)N1CCCCC1CCO (stereo unspecified) -17.3%, CN(CCO)c1ccc(/C=N/Nc2nncc3ccccc23)cc1 13.7%, CCc1nn(CC(=O)N2CCN(CC)CC2)c(=O)c2cccn12 -5.15%, O=C(CN1C(=O)CC(c2ccccc2)=Nc2ccccc21)NC1CCCCC1 3.75%, CCn1c(SCC(=O)NC2CC2)nnc1-c1ccccc1OC 18.7%, CCn1cc(/C=C(\NC(=O)c2cc(OC)c(OC)c(OC)c2)C(=O)N2CCN(C)CC2)c2ccccc21 -8.31%, CNC(=O)C[C@H]1C(=O)N(Cc2ccccc2)C[C@@H]1CSC -10.7%, COc1cc(OC)cc(-c2c(C#Cc3ccsc3)c3cc(-c4ccc(SC)cc4)ccc3n2C)c1 1.84%

inhibition, active:
Cc1nc2ccc(NC(=O)c3cccc(S(=O)(=O)N4CCOCC4)c3)cc2s1 116%, CCc1nnc(NC(=O)CSc2nnnn2-c2cccc(C(C)=O)c2)s1 54.4%, O=C(CC1N=C2c3ccccc3N=C(SCc3ccccc3Cl)N2C1=O)NCc1ccco1 (stereo unspecified) 89.4%, CC1CCc2[nH]c3ccc(C(=O)N(C)CC(=O)Nc4cccc(F)c4)cc3c2C1 (stereo unspecified) 104%, COC(=O)c1ccc(OC(=O)c2nn(C)cc2Cl)c(OC)c1 90.2%, CC(Nc1ccc([N+](=O)[O-])cc1[N+](=O)[O-])c1ccccc1 (stereo unspecified) 61.4%, COC(=O)c1nc2n(n1)C(c1ccc([N+](=O)[O-])cc1)C(C(=O)Nc1ccc(Cl)cc1)=C(C)N2 (stereo unspecified) 56.3%, CCn1c(SCC(=O)NC2CC2)nnc1-c1ccncc1 52%, Cc1[nH]n(-c2cccc(Cl)c2)c(=O)c1-c1ccc(Cl)cc1 50.6%, Cc1ccc(C(=O)Nc2ccccc2C(=O)NC2CCCCC2)cc1S(=O)(=O)N1CCOCC1 72.2%, O=C(Nc1cccc(F)c1)c1coc(=O)c(Br)c1 102%, COc1ccc(Cl)cc1NC(=O)CNc1ccccc1F 61.7%, CCOc1cc(C2C(C(=O)OC)=CN(C3CCCC3)C=C2C(=O)OC)cc(Br)c1O 50.2%, Cc1nn2c3ccccc3nc2n(C)c1=O 83.2%, Cc1ccccc1N1CCN(C2CCCN(C(=O)c3cn4c(C)cccc4n3)C2)CC1 (stereo unspecified) 53.6%, Cc1ccc(CNC(=O)CCNC(=O)Cn2ccc3ccccc3c2=O)cc1 87.1%, CCCCOC(=O)c1ccc(NC(c2ccc(C)cc2)P(=O)(OC)OC)cc1 (stereo unspecified) 102%
